# Assay outcomes deposited in PubChem by several laboratories.
# SENP7 inh – inhibitors of human SENP7 protease; Q9BQF6; recombinant SENP7, Z-RLRGG-aminoluciferin luminescence, 40 min; inhibition, % at 5 µM; hit rate 1.5% among 330,000; AID 434973;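 active means inhibition above about 50% at the single test dose, limit read from the data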;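 further: plate controls were DMSO with enzyme for no effect and no enzyme buffer wells for full effect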
# SENP8 block-1 – blocks human SENP8 cleavage of Nedd8 substrate; Q96LD8; recombinant SENP8, Nedd8 substrate fluorescence; inhibition, % at 20 µM; hit rate 0.64% among 360,000; AID 602440; in the data active means inhibition mostly above about 40%, no sharp cut-off; inactive means mostly below about 27%
# Target sequence (Q96LD8 whole entry, looked up): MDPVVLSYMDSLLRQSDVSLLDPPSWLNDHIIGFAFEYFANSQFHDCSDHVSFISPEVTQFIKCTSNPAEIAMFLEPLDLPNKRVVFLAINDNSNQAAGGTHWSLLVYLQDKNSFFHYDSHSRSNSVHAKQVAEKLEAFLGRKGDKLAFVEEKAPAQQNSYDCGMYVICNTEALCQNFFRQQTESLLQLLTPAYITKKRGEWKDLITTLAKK
# Platelet DG rel – platelet dense granule release activity; human platelet-rich plasma, SFLLRN dense granule ATP release, luminescence; inhibition, %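 (compounds screened at 7.5 µM in platelet-rich plasma)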; hit rate 0.22% among 300,000; AID 1663;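 active means mean replicate score, as percent of positive control, at or above 50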
# SENP8 block-2 – blocks the human protease SENP8; Q96LD8; purified SENP8, Z-RLRGG-aminoluciferin cleavage, luminescence; inhibition, % at 10 µM; hit rate 1.2% among 330,000; AID 2540; in the data active means inhibition above about 50%
# SENP6 block – SENP6 protease inhibition; Q9GZR1; Recombinant SENP6 catalytic domain, aminoluciferin luminescence; inhibition, % at 10 µM; hit rate 1.8% among 330,000; AID 2599;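 active means inhibition above about 50% at the single tested dose, limit read from the data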;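 further: plate controls were DMSO wells with enzyme for no effect and DMSO wells lacking enzyme for full effect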
# SENP8 confirm – human SENP8 inhibition, confirmed; shares compounds with SENP7 inh; Recombinant SENP8, Z-RLRGG-aminoluciferin luminescence, 60 min; inhibition, % at 12.5 µM; hit rate 40% among 6,200; AID 488912;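 active means mean inhibition across replicates above about 50%, limit read from the data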
# SENP6 conf – confirmation of human SENP6 protease inhibitors; shares compounds with SENP7 inh; recombinant SENP6, Z-RLRGG-aminoluciferin luminescence; inhibition, % at 12.5 µM; hit rate 58% among 6,200
# SENP7 confirm – confirmation of human SENP7 protease inhibitors | shares compounds with SENP7 inh | recombinant SENP7, Z-RLRGG-aminoluciferin luminescence, 40 min | hit rate 69% among 6,200 | inhibition, % at 12.5 µM | AID 488917
# Casp3 select – caspase-3 inhibition (SENP selectivity assay). shares compounds with SENP7 inh. purified caspase-3, Z-DEVD-aminoluciferin luminescence, 60 min. inhibition, % at 12.5 µM. hit rate 60% among 6,200. AID 488918;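 active means mean inhibition above about 50%, limit read from the data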;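 further: plate controls were enzyme with DMSO for no effect and wells without caspase-3 for full effect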
# Target sequence (P42574 28-227 limits assumed): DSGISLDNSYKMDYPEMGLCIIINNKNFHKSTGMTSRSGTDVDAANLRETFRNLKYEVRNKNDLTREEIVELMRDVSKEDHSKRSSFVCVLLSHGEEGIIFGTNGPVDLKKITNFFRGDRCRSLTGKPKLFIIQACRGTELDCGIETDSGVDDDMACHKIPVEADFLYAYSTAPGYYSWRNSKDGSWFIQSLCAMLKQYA
# SENP luc ctr – counter-screen for SENP inhibitors: luminescence interference; shares compounds with SENP7 inh; Pre-incubated SENP8/Z-RLRGG-aminoluciferin, luciferase luminescence interference; inhibition, % at 12.5 µM; hit rate 39% among 6,200;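 active means mean inhibition above about 50% when retested at one dose, limit read from the data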;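 further: plate controls were DMSO wells with completed reaction for no effect and substrate without enzyme for full effect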
# * hit, by the source's call; ? = inconclusive; · = no result shown. Compounds with a hit are over-represented: about 2.4% of the library has one in this group of screens.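 How the source made its calls, unless noted: active means mean inhibition above about 50% in the one-dose retest (limit read from the data); inactive means the rest.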
SMILES,SENP7 inh,SENP8 block-1,Platelet DG rel,SENP8 block-2,SENP6 block,SENP8 confirm,SENP6 conf,SENP7 confirm,Casp3 select,SENP luc ctr
COc1cc(/C=C2/C(=N)N3C(SC)=NSC3=NC2=O)ccc1OC(=O)c1ccco1,8,8,0,64*,53*,75*,73*,92*,68*,13
Fc1ccccc1-c1nc(-c2ccncc2)no1,84*,15,-8,77*,85*,82*,84*,98*,90*,72*
O=C(Nc1ccc(C(=O)N2CCCCC2)cc1)Nc1cccc(Cl)c1,73*,8,17,27,67*,-7,-6,-4,29,4
Cc1oc(C(C)(C)C)cc1C(=O)Nc1ccc(C(=O)O)cc1,10,28,1,3,9,·,·,·,·,·
O=C(/C=C/c1cccs1)Nc1cccc(NC(=O)/C=C/c2cccs2)n1,-8,-49,-9,-11,6,·,·,·,·,·
COC(=O)/N=C(/Cc1ccc(OC)cc1)c1ccc(OC)cc1,94*,6,5,92*,96*,97*,97*,102*,96*,90*
CCN(c1ccccc1)S(=O)(=O)c1ccc(Cl)c(NC(=O)COC(=O)c2ccc(O)cc2)c1,5,16,-2,0,11,·,·,·,·,·
COc1cc(NCCCCCCCN)c2ncccc2c1,95*,17,-3,89*,94*,70*,87*,63*,97*,4
CC(=O)NCCCc1nc2ccccc2n1Cc1ccccc1F,55*,12,-6,-7,-14,9,8,-2,2,0
O=C(NCCc1ccccc1F)c1ccc2c(c1)OCCO2,89*,-3,7,80*,92*,89*,89*,98*,94*,89*
COc1c(Cl)cc(C(=O)Nc2ccccc2C(=O)O)cc1Cl,6,7,-2,69*,76*,81*,79*,86*,36,84*
O=c1c2ccccc2cnn1-c1ccc(Cl)nn1,-5,-1,3,-7,5,·,·,·,·,·
O=C(Nc1ccc(C(=O)O)cc1)Nc1ccc(F)cc1F,77*,5,33,69*,83*,77*,73*,93*,91*,76*
COc1ccc(OC)c(-c2csc(N(CC3CCCO3)C(=O)C3CCCCC3)n2)c1 (centres undefined),-1,13,3,1,-7,·,·,·,·,·
CCc1ccc2cccc3c2c1N=CN3C,27,84*,16,41,57*,15,21,15,3,3
Cc1ccc(F)c(NC(=S)Nc2cccc3ccccc23)c1,45,-453,11,83*,88*,10,10,1,-5,-3
O=C(Nc1ccccc1)C1CCCCC1,-2,11,-2,1,9,·,·,·,·,·
COc1ccc(NC(=O)Nc2cccc(OC)c2)cc1,-9,6,10,29,35,·,·,·,·,·
CC(NC(=O)Cc1ccc(S(=O)(=O)N2CCOCC2)s1)c1ccc(Cl)c(Cl)c1 (centres undefined),-5,8,·,-2,-3,·,·,·,·,·
COc1cc2c(cc1OC)C(C)N(C(=O)C1=NN(c3cccc(C)c3)C(=O)CC1)CC2 (centres undefined),-2,5,-12,6,2,·,·,·,·,·
Cc1nc(NNC(=O)c2ccc([N+](=O)[O-])cc2)cc(-c2ccccc2)n1,0,17,-5,2,-12,·,·,·,·,·
COc1ccc(N)c2c1C(=O)c1ccccc1C2=O,·,29,10,·,·,·,·,·,·,·
OC[C@H]1O[C@@H](n2cnc3c(NC4CCCC4)nc(Cl)nc32)[C@H](O)[C@@H]1O,-6,5,·,-8,-16,·,·,·,·,·
CCOC(=O)c1c(C)nc2c(C)cccn12,-4,11,-8,-8,3,·,·,·,·,·
Cc1ccccc1Cn1nc(C)c(NC(=O)/C=C/c2cnn(C)c2)c1C,-15,14,2,-8,-32,·,·,·,·,·
SMILES,SENP7 inh,SENP8 block-1,Platelet DG rel,SENP8 block-2,SENP6 block,SENP8 confirm,SENP6 conf,SENP7 confirm,Casp3 select,SENP luc ctr
O=C(O)c1cccc(NC(=O)c2ccccc2)c1,·,12,·,·,·,·,·,·,·,·
Cc1noc(C)c1S(=O)(=O)Nc1ccc(C(C)C)cc1,1,10,0,-6,-24,·,·,·,·,·
COC(=O)c1cnc(SCC(=O)c2ccccc2)n1C,79*,13,2,71*,83*,79*,77*,93*,92*,80*
Nc1ccc2c(c1)C/C(=C/c1ccco1)C2=O,-8,-387,3,-3,-40,·,·,·,·,·
COc1cc(OC)cc(C(=O)Nc2ccc(-n3cnnn3)c(C)c2)c1,1,12,43,92*,94*,69*,92*,101*,95*,92*
O=C(CN1CCN(Cc2ccccc2)CC1)N/N=C/c1ccccc1F,-4,15,4,-2,-12,·,·,·,·,·
O=S(=O)(Nc1ccc(O)c2ccccc12)c1cccs1,19,20,5,30,63*,13,12,-6,-2,-1
O=C(NCc1nnc(SCC(=O)N2CCCCC2)o1)c1c(F)cccc1Cl,-1,11,-1,3,7,·,·,·,·,·
Nc1ccc2ccccc2c1N=Nc1ccccc1,·,25,·,·,·,·,·,·,·,·
Cc1ccc(C(=O)N[C@H](C(=O)N2CCN(c3ccccc3F)CC2)C(C)C)cc1,2,4,11,-3,-14,·,·,·,·,·
C(=C\c1nc2ccccc2[nH]1)/c1ccccc1,100*,-261,?,97*,94*,98*,99*,103*,98*,92*
O=C(/C=C/c1ccco1)NC(=S)Nc1cc(-c2nc3ccccc3s2)ccc1Cl,·,-33,·,·,·,·,·,·,·,·
O=C(O)c1ccc(NC2=C/C(=N/S(=O)(=O)c3ccccc3)c3ccccc3C2=O)cc1,60*,61*,·,87*,93*,95*,98*,92*,19,7
CC1(C)Oc2ccc(NC(=O)C3COc4ccccc4O3)cc2O1 (centres undefined),48,30,7,27,66*,72*,72*,93*,71*,77*
CN(C(=O)c1cccc(NC(=O)c2ccco2)c1)c1ccccc1,-7,8,-2,9,-2,·,·,·,·,·
COc1ccc(CN(C2CCCC2)S(=O)(=O)c2ccc(-n3cnnn3)cc2)cc1OC,-3,26,7,-7,-17,·,·,·,·,·
Cc1cnc(NC(=O)CCNC(=O)c2ccccc2Cl)s1,-3,6,-1,-8,4,·,·,·,·,·
Cc1cnc(C2OCCO2)c2cccc([N+](=O)[O-])c12,·,5,·,·,·,·,·,·,·,·
